Measured values: PubChem BioAssay (NCI)
This is part of a sample that, as a whole, favours compounds with a hit. Of some 83,000 tested, about 20% had one in any assay.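 Plates (96-well) were seeded with cells, treated with compound at one concentration, and incubated for 48 hours before percent growth was determined.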 Activity calls are given as the source filed them. The calls were made as follows: active = growth percent below 10; inactive = the rest.

Experiments:
Test in all cases: NCI-60 one-dose screen, 48 h (100 = growth as untreated, 0 = no growth, -100 = all killed)
Conditions in all cases: 10 µM unless noted
[1] = system: NCI-H23 lung
[2] = system: NCI-H226 lung
[3] = system: NCI-H322M lung
[4] = system: HOP-62 NSCLC
[5] = system: NCI-H460 lung
[6] = system: HOP-92 NSCLC
[7] = system: NCI-H522 lung
[8] = system: A549/ATCC NSCLC
[9] = system: 786-0 renal
[10] = system: COLO 205 colon
[11] = system: DU-145 prostate
[12] = system: K-562 leukemia
[13] = system: MALME-3M melanoma
[14] = system: MDA-MB-231 breast
[15] = system: RXF 393 renal
[16] = system: SF-268 CNS
[17] = system: SF-295 CNS
[18] = system: SF-539 CNS
[19] = system: UACC-257 melanoma
[20] = system: M14 melanoma

Measured: growth

CC(=O)c1cccs1
inactive: [1] 93.8% | [2] 98.8% | [3] 97.7% | [4] 83.8% | [5] 104% | [6] 90.8% | [7] 89.3% | [8] 92% | [9] 95.1% | [10] 116% | [11] 109% | [12] 108% | [13] 115% | [14] 101% | [15] 96.6% | [16] 103% | [17] 97.3% | [18] 95.6% | [19] 96.3% | [20] 102%

Clc1ccc(-c2noc(/C=C\c3ccccc3)n2)cc1
inactive: [1] 101% | [2] 93.1% | [3] 87.1% | [4] 106% | [5] 109% | [6] 99.3% | [7] 87% | [8] 87.9% | [9] 99.4% | [10] 105% | [11] 108% | [12] 94.6% | [13] 95% | [14] 109% | [15] 104% | [16] 106% | [17] 89.9% | [18] 101% | [19] 104% | [20] 101%

CCN(CC)CCN1CNC(=S)NC1
active: [2] -70.2%
inactive: [1] 99.2% | [3] 108% | [4] 98.8% | [5] 114% | [6] 96.5% | [7] 94.6% | [8] 106% | [9] 101% | [10] 106% | [11] 106% | [12] 102% | [13] 103% | [14] 114% | [15] 114% | [16] 102% | [17] 102% | [18] 103% | [19] 111% | [20] 102%

CN(C)CCOC(=O)Nc1ccc(Cc2ccc(NC(=O)OCCN(C)C)cc2)cc1
inactive: [1] 94.1% [100 µM] | [2] 111% [100 µM] | [3] 96.8% [100 µM] | [4] 97.7% [100 µM] | [5] 92% [100 µM] | [6] 32.7% [100 µM] | [7] 85.2% [100 µM] | [8] 75.8% [100 µM] | [9] 60.1% [100 µM] | [10] 84.2% [100 µM] | [11] 86.3% [100 µM] | [13] 69.1% [100 µM] | [14] 65.8% [100 µM] | [15] 32.2% [100 µM] | [16] 90.3% [100 µM] | [17] 87.6% [100 µM]
active: [12] -30.1% [100 µM] | [18] -66.5% [100 µM] | [19] -61.6% [100 µM] | [20] -38.6% [100 µM]

C1CCc2onc(-c3noc4c3CCCCC4)c2CC1
inactive: [1] 110% | [2] 123% | [3] 102% | [4] 101% | [5] 140% | [6] 93.6% | [7] 95.8% | [8] 102% | [9] 103% | [10] 118% | [11] 118% | [12] 103% | [13] 106% | [14] 114% | [15] 139% | [16] 92.9% | [17] 99.5% | [18] 104% | [19] 107% | [20] 112%

CCCCOC(=O)c1ccc(NC(=O)CCl)cc1
inactive: [1] 10.4% | [2] 71% | [3] 93.7% | [4] 102% | [5] 35.8% | [6] 27% | [8] 69.4% | [9] 70.2% | [10] 68.8% | [11] 78.3% | [15] 89.5% | [16] 35.7% | [17] 90% | [18] 69.9% | [19] 75.5% | [20] 51.2%
active: [7] -77.7% | [12] 5.65% | [13] -67.5% | [14] 7.83%

COc1ccc(C)cc1NC(=O)SC(C)C
inactive: [1] 102% [100 µM] | [2] 89.6% [100 µM] | [3] 104% [100 µM] | [4] 97% [100 µM] | [5] 103% [100 µM] | [6] 103% [100 µM] | [7] 88.7% [100 µM] | [8] 104% [100 µM] | [9] 102% [100 µM] | [10] 132% [100 µM] | [11] 103% [100 µM] | [12] 92.5% [100 µM] | [13] 98.8% [100 µM] | [14] 92.1% [100 µM] | [15] 102% [100 µM] | [16] 97.3% [100 µM] | [17] 105% [100 µM] | [18] 97.6% [100 µM] | [19] 98.8% [100 µM] | [20] 110% [100 µM]

NNc1ncccn1
inactive: [1] 98.4% | [2] 109% | [3] 105% | [4] 101% | [5] 112% | [6] 111% | [7] 84.6% | [8] 97.1% | [9] 95.7% | [10] 117% | [11] 116% | [12] 102% | [13] 118% | [14] 100% | [15] 120% | [16] 103% | [17] 108% | [18] 105% | [19] 104% | [20] 108%

CC(CCC#N)(CCC#N)C(=O)c1ccccc1
inactive: [1] 109% | [2] 107% | [3] 112% | [4] 107% | [5] 104% | [6] 61% | [7] 88.1% | [8] 97.1% | [9] 110% | [10] 117% | [11] 106% | [12] 104% | [13] 114% | [14] 109% | [15] 98.6% | [16] 112% | [17] 113% | [18] 115% | [19] 106% | [20] 115%

O=Cc1c(O)c2ccccc2[nH]c1=O
inactive: [1] 97.8% | [2] 88.6% | [3] 112% | [4] 102% | [5] 103% | [6] 110% | [7] 94.8% | [8] 90.1% | [9] 104% | [10] 108% | [11] 158% | [12] 111% | [13] 139% | [14] 99.6% | [15] 114% | [16] 110% | [17] 109% | [18] 97.9% | [19] 84.8% | [20] 94.4%

Cc1ccc(NC(=O)c2ccccc2Cl)cc1
inactive: [1] 102% | [2] 108% | [3] 113% | [4] 113% | [5] 101% | [6] 75.5% | [7] 98.6% | [8] 106% | [9] 105% | [10] 120% | [11] 112% | [12] 99.6% | [13] 123% | [14] 118% | [15] 108% | [16] 109% | [17] 108% | [18] 107% | [19] 131% | [20] 114%

Cc1ccc(C)c(CN(C)C)c1O
inactive: [1] 102% | [2] 97.6% | [3] 108% | [4] 97.4% | [5] 102% | [6] 88.1% | [7] 111% | [8] 106% | [9] 107% | [10] 113% | [11] 108% | [12] 119% | [13] 94.8% | [14] 109% | [15] 107% | [16] 104% | [17] 97.8% | [18] 96.5% | [19] 105% | [20] 105%

CCNC(=O)OCCc1c2ccccc2nc2ccccc12
inactive: [1] 111% | [2] 106% | [3] 108% | [4] 109% | [5] 108% | [6] 13.4% | [7] 94.3% | [8] 101% | [9] 112% | [10] 124% | [11] 122% | [12] 88.2% | [13] 126% | [14] 119% | [15] 97.4% | [16] 109% | [17] 127% | [18] 109% | [19] 112% | [20] 120%

C=CCC(O)C=C (stereo not given)
inactive: [1] 101% | [2] 103% | [3] 91.7% | [4] 109% | [5] 107% | [6] 109% | [7] 108% | [8] 99.4% | [9] 97.5% | [10] 106% | [11] 111% | [12] 91.4% | [13] 80.7% | [14] 108% | [15] 107% | [16] 111% | [17] 99.6% | [18] 104% | [19] 93.5% | [20] 104%
